Screening results: PubChem, National Center for Advancing Translational Sciences (NCATS)
This is a sample that favours compounds with a hit; in the whole collection about 3.7% have one here.
PI5P4K alpha inh = qHTS for Inhibitors of phosphatidylinositol 5-phosphate 4-kinase (PI5P4K). Phosphatidylinositol 5-phosphate 4-kinase type-2 alpha (Homo sapiens), P48426. PI5P4Kalpha enzyme, ADP-Glo luminescence, 60 min; hits give low values. AID 652105, 2013. max response, %. 1.2% of 330,000 active; active = max response of -50% or lower; inconclusive = between -30% and -50%; inactive = -30% or higher; note: value at the top dose of about 77 µM
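Quantitative HTS of the MLSMR library against PI5P4Kalpha with substrate. ATP added last at 5 microM final; room temperature, 60 minutes. Remaining ATP depleted, ADP converted and read as luminescence.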
PLK1 PBD inh = qHTS for Inhibitors of PLK1-PDB (polo-like kinase 1 - polo-box domain): Primary Screen. Serine/threonine-protein kinase PLK1 (Homo sapiens), P53350. Plk1 PBD binding of FITC phosphopeptide, fluorescence polarization. Potency, µM, most hits filed as inhibitors. 2.8% of 360,000 active; note: series mostly up to about 57 µM; nearly all actives have a fitted effect of over 65% in size
TCR activator = Activators of T cell receptors: qHTS campaign. primary human leukocytes, anti-CD3, IL-2 HTRF, 48 h. Potency, µM (top dose mostly 9.22 µM), hits mostly activators. 330,000 tested, under 10 active. AID 504894, 2011
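Primary human leukocytes were stimulated with a-CD3 beads plus compounds for 48 hr without co-stimulation; secreted IL-2 was quantified by HTRF using a-IL-2-K (europium cryptate) and a-IL-2-d2, excited at 320nm with acceptor emission read at 665nm.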
VDR inh = Inhibitors of the vitamin D receptor (VDR): qHTS | AID 504847, 2011 | Potency, µM, actives largely listed as inhibitors | 0.93% of 400,000 active | Vitamin D3 receptor (Homo sapiens), P11473 | VDR-SRC2-3 peptide fluorescence polarization, 2 h
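Measured by FP: displacement of SRC2-3 coactivator peptide from VDR by library compounds, following a two-hour ambient incubation.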
FEN1 inhibitor = qHTS Assay for the Inhibitors of Human Flap endonuclease 1 (FEN1); P39748; Recombinant FEN1 flap cleavage, fluorescence, 15 min; Potency, µM (doses to about 114 µM), actives largely listed as inhibitors; 0.35% of 390,000 active; AID 588795, 2011; note: nearly all actives have a fitted effect of over 65% in size
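Quantitative HTS format: each compound was titrated, incubated with 10 nM nuclease for 15 min at room temperature, then challenged with flap substrate at 50 nM final. Signal change over 15 min gave concentration–effect curves.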
WRN inhibitor = qHTS for Inhibitors of WRN Helicase. Bifunctional 3'-5' exonuclease/ATP-dependent helicase WRN (Homo sapiens), Q14191. WRN helicase unwinding, fluorescent forked duplex, kinetic. Potency, µM (top dose mostly 114 µM), most hits filed as inhibitors. 0.46% of 360,000 active; note: nearly all actives have a fitted effect of over 55% in size
Target sequence (Q14191 whole entry, looked up): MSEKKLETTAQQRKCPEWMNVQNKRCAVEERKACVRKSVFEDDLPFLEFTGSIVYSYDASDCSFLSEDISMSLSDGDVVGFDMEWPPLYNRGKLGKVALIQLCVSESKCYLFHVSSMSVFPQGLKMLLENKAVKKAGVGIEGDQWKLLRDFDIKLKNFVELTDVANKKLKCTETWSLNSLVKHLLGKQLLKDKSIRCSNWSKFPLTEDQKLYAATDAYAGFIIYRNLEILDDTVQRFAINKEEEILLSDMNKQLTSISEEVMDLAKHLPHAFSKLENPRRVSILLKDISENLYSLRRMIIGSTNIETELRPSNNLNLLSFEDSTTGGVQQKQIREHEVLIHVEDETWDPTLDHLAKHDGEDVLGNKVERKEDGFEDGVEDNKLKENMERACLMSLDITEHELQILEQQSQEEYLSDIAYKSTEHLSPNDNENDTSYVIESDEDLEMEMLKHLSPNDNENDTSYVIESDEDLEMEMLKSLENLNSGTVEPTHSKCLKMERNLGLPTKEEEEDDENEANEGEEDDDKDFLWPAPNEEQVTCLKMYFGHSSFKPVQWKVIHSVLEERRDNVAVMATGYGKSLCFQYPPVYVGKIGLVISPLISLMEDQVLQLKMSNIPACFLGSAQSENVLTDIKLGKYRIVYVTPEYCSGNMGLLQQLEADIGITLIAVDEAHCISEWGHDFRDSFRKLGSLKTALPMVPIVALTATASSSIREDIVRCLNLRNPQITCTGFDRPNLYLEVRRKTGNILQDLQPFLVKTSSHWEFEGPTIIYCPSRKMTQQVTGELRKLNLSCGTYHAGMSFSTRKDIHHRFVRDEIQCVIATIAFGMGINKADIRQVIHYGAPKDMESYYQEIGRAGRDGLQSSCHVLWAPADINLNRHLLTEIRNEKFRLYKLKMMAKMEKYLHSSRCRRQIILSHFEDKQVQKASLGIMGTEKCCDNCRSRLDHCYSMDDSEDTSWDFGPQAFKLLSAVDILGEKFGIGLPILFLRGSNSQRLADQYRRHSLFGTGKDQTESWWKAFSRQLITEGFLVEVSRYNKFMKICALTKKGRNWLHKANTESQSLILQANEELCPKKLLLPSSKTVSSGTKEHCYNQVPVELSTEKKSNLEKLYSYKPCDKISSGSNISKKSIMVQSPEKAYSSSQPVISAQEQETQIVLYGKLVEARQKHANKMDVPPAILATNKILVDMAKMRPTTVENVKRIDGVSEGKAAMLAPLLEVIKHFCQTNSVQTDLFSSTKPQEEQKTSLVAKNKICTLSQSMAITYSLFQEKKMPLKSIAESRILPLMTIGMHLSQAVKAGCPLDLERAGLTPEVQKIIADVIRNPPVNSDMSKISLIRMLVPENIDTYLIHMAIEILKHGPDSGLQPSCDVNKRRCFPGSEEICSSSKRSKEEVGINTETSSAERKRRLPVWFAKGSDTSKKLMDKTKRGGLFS
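Kinetic red-fluorescence monitoring (525/598 nm) tracks WRN helicase activity after 100 nM fluorophore-quencher forked duplex and 2 mM ATP are added to 20 nM enzyme pretreated 15 min at room temperature with compound.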
A number is an active result; i = inactive; ? = inconclusive; nt = no result given; [ ] = dose if it differs, or a comment. Unless noted, calls come from the whole dose curve; as a rule, active = well fitted curve in the direction sought with a large enough effect; inconclusive = small, poorly fitted or top-dose-only effect, or another doubt; inactive = no such curve, though single readings can be large; an effect the other way counts as inactive or inconclusive.

SMILES | PI5P4K alpha inh | PLK1 PBD inh | TCR activator | VDR inh | FEN1 inhibitor | WRN inhibitor
O=c1c2c3nc4ccccc4nc3n(Cc3ccccc3)c2ncn1Cc1ccco1 | -68 | i | i | i | i | ?
Cc1ccc(C(=O)O)cc1Nc1nc2ccccc2n2nnnc12 | nt | nt | nt | i | i | nt
c1coc(-c2nnc(-c3ccco3)nn2)c1 | -79 | i | i | 89µM | 45µM | 20µM
Cc1ccc(S(=O)(=O)N2CCN(c3ccnc(-c4cccs4)n3)CC2)cc1 | nt | nt | nt | i | i | nt
CC(C)N(CCCNC(=O)CC1Oc2ccccc2NC1=O)Cc1ccccc1 (configuration not stated) | i | 27µM | i | i | i | i
CC(C)(C)C(=O)NCCn1ccc2ccccc21 | i | i | i | i | i | i
CCc1ccc(S(=O)(=O)/N=C2\C=C(Nc3cccc(C(=O)O)c3)C(=O)c3ccccc32)cc1 | i | 38µM | i | i | i | ?
O=C(CCCNC(=O)c1ccc(Cl)cc1)NCc1ccc(F)cc1 | i | 27µM | i | ? | i | i
Cc1ccc(S(=O)(=O)NN2C(=O)/C(=C\c3ccc(Cl)cc3)SC2=S)cc1 | i | 27µM | i | i | ? | ?
Nc1nnc(CC(=O)N/N=C/c2ccc(-c3ccccc3Cl)o2)s1 | -53 | i | i | i | i | i
COc1ccc(CCn2c(-c3ccc(Cl)cc3)n[nH]c2=S)cc1OC | i | i | i | i | i | i
Cc1ccc(/C=C2\SC(=S)N(NS(=O)(=O)c3ccc(C)cc3)C2=O)cc1 | i | 27µM | i | i | i | i[11.6 µM]
CCc1ccccc1NC(=O)c1sc(-n2nc(C)c(Cc3ccc4c(c3)OCO4)c2C)nc1C | nt | nt | nt | i | i | nt
Cc1ccccc1NC(=O)NCCN1C(=O)C2C3C=CC(C3)C2C1=O (configuration not stated) | i | i | i | i | i | i
COc1ccc(N2CCN(C(=O)c3ccc(N(C)S(=O)(=O)c4ccc(C)cc4)cc3)CC2)cc1 | i | i | i | i | i | i
Cc1cc(NC(=O)CSc2nc(N)c(NC(=O)c3ccccc3)c(=O)[nH]2)no1 | i | i | i | i | i | i
Cc1ccc(NC(=O)N/C=C/c2ccco2)cc1C | -57.5 | i | i | i | i | i
CC(NC(=O)C1CCN(c2nc3ccccc3nc2C(F)(F)F)CC1)c1ccccc1 (configuration not stated) | nt | nt | nt | i | i | nt
Cc1ccc(-c2cc(C3C4C=CCCC4(C)C(=O)N3Cc3ccccc3)ccc2F)cc1 (configuration not stated) | nt | nt | nt | i | i | nt
O=C(COC(=O)c1ccc([N+](=O)[O-])o1)Nc1cccc2ccccc12 | i | i | i | i | ? | i
O=C(O)c1ccc(NC(=S)NC(=O)C(c2ccccc2)c2ccccc2)cc1 | i | i | i | i | i | i
Cc1cccc(Cn2cnc3c(cnn3C(C)(C)C)c2=O)c1F | nt | nt | nt | nt | i | nt
COc1cccc(/C=C2\SC(=S)N(NS(=O)(=O)c3ccccc3)C2=O)c1OC | -60 | ? | i | i | i | i
CN(Cc1ccco1)c1ncncc1-c1ccccc1Cl | nt | nt | nt | 28µM | nt | nt
COc1ccc(OC)c(/C(O)=C/C(=O)C(=O)Nc2cc(C)ccc2OC)c1 | i | i | nt | i | ? | i
SMILES | PI5P4K alpha inh | PLK1 PBD inh | TCR activator | VDR inh | FEN1 inhibitor | WRN inhibitor
O=C(NCc1ccccc1)C(=O)Nc1nc(C23CC4CC(CC(C4)C2)C3)cs1 | i | i | i | i | i | i
CC(=O)c1cccc(Nc2nc(-c3sc(N)nc3C)cs2)c1 | ? | 21µM | nt | ? | i | i
CCOc1ccccc1NC(=O)CSc1nnc(-c2cccnc2)o1 | i | 24µM | i | i | i | i
Clc1cccc(N2CCN(c3ncnc4c3nc3n4CCCCC3)CC2)c1 | nt | nt | nt | ? | i | nt
COc1ccc(NC(=O)c2cnc(Nc3ccc(C)c(Cl)c3)c3ccccc23)c(OC)c1 | nt | nt | nt | i | i | nt
CN(C)c1ccc(-c2c(C3C4C=CCCC4(C)C(=O)N3Cc3ccccc3)ccc3ccccc23)cc1 (configuration not stated) | nt | nt | nt | i | i | nt
CCC(C(=O)NC1CCCCCC1)n1nc(C)c2c(C)n(-c3ccccc3)nc2c1=O (configuration not stated) | i | 30µM | i | i | i | i
N=C1/C(=C/c2ccco2)C(=O)N=C2SC(CC(=O)N3CCCC3)=NN12 | i | ? | i | i | i | 50µM
COc1cccc(N=Nc2c(C)[nH]n(-c3ccccc3)c2=O)c1 | i | i | i | i | i | i
C/[N+]([O-])=C\CC(=O)c1ccc(-c2ccccc2)cc1 | i | 21.2µM | i | i | i | i
Cn1ncc(S(=O)(=O)Cc2ccccc2)c(Cl)c1=O | i | 3.36µM | i | ? | i | i
CC1=CC(=NOC(=O)c2cccc([N+](=O)[O-])c2)C=C(C)C1=O | i | 6.7µM | i | ? | i | i
Cn1nc([N+](=O)[O-])c(C(C#N)c2ccccn2)c(Cl)c1=O (configuration not stated) | i | 30µM | i | i | i | i
Cn1c(=O)c2c(=O)cc(NNC(=O)CC#N)[nH]c2n(C)c1=O | i | 30µM | i | i | i | i
CNC(CC(=O)c1ccc([N+](=O)[O-])cc1)C(Cl)(Cl)Cl (configuration not stated) | i | 2.7µM | i | 18µM | i | 45µM
COC(=O)C1=C(C)N(CCCC(=O)O)C(=O)NC1c1cccc(OC)c1 (configuration not stated) | -52 | i | i | i | i | i
CC#CCCC(=O)N1C=Cc2ccccc2C1C#N (configuration not stated) | i | 12µM | i | i | i | i
CCOC(=O)c1c(/N=C/c2ccccc2O)sc2c1CCC2 | i | ? | i | i | i | i
C[C@@H](CO)[C@H](/C=C/c1ccccc1)CCO[Si](c1ccccc1)(c1ccccc1)C(C)(C)C | nt | nt | nt | i | i | nt
O=C(NCC1CCCO1)C(Cc1ccccc1)N1C(=O)C2C3C=CC(C4CC34)C2C1=O (configuration not stated) | i | 11µM | i | ? | i | i
Cc1ccc(-c2ccc(CCC(=O)O)n2-c2cccc(C)c2C)cc1 | nt | nt | nt | i | i | nt
C=CCOc1ccc(/C=C2\SC(=S)N(NS(=O)(=O)c3ccc(C)cc3)C2=O)cc1 | -55 | 27µM | i | i | i | ?
